Experimental data: PubChem BioAssay (EPA / NIEHS)
Calls of active or inactive are those of the source. How the source made its calls: active means hit-call score of the fitted dose curve at least 0.9, where 1 is the maximum; inactive means score below 0.9.

Legend:
Conditions in all cases: mRNA level, 48 h; actives raise or lower the signal
[1] = read-out: Cytochrome P450 3A4 (Homo sapiens) (UniProt P08684); assay: LTEA_HepaRG_CYP3A4: Life Technologies and Expression Analysis (LTEA) Assay for CYP3A4 using HepaRG (AID 2283487)
In short: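 HepaRG, 48 h exposure, 8-pt CRC from 100 uM (half-log), 0.5% DMSO, duplicates; serum-free induction medium. Readout: CYP3A4 mRNA, qRT-PCR, ACTB/GAPDH/POLR2A normalization. Bidirectional fit vs DMSO.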

[2] = read-out: DNA damage-inducible transcript 3 (DDIT3), DDIT3 (gene 1649); assay: LTEA_HepaRG_DDIT3: Life Technologies and Expression Analysis (LTEA) Assay for DNA damage-inducible transcript 3 (DDIT3) using HepaRG (AID 2283488)
In short: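 Cells are human HepaRG liver cells treated for 48 h with eight half-log concentrations up to 100 uM in 0.5% DMSO. Transcript levels come from qRT-PCR normalized to three housekeeping genes, with activity fitted in both directions relative to vehicle.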

[3] = read-out: Pro-epidermal growth factor (Homo sapiens) (UniProt P01133); assay: LTEA_HepaRG_EGF: Life Technologies and Expression Analysis (LTEA) Assay for Epidermal growth factor (EGF) using HepaRG (AID 2283489)
In short: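 EGF expression changes in human HepaRG cells are scored by bidirectional fitting relative to 0.5% DMSO controls. Chemicals are tested at eight half-log concentrations up to 100 uM for 48 h in serum-free induction medium.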

[4] = read-out: Ezrin (EZR), EZR (gene 7430); assay: LTEA_HepaRG_EZR: Life Technologies and Expression Analysis (LTEA) Assay for Ezrin (EZR) using HepaRG (AID 2283491)
In short: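 Read-out is EZR transcript level by qRT-PCR, normalized to three housekeeping genes and fitted bidirectionally against the DMSO control. Human HepaRG cells received test chemicals for 48 h at eight half-log concentrations up to 100 uM in 0.5% DMSO.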

CYP3A5 (gene 1577) = assay: LTEA_HepaRG_CYP3A5: Life Technologies and Expression Analysis (LTEA) Assay for CYP3A5 using HepaRG (AID 2283493)
In short: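 Human HepaRG hepatic cells receive 48 h chemical treatment at eight concentrations (half-log steps from 100 uM) in 0.5% DMSO. Expression of CYP3A5 is quantified by Fluidigm qRT-PCR and normalized to three reference genes.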

[5] = read-out: Fatty Acid-Binding Protein 1 (FABP1), FABP1 (gene 2168); assay: LTEA_HepaRG_FABP1: Life Technologies and Expression Analysis (LTEA) Assay for Fatty Acid-Binding Protein 1 (FABP1) using HepaRG (AID 2283494)
In short: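 FABP1 expression by TaqMan qRT-PCR, normalised to three housekeeping genes, in HepaRG cells after 48 h chemical treatment. Eight-point half-log series topping at 100 uM in 0.5% DMSO, duplicates; gain or loss fitted relative to vehicle.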

[6] = read-out: Cytochrome P450 4A22 (Homo sapiens) (UniProt Q5TCH4); assay: LTEA_HepaRG_CYP4A22: Life Technologies and Expression Analysis (LTEA) Assay for Cytochrome P450 4A22 (CYP4A22) using HepaRG (AID 2283495)
In short: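 Cryopreserved HepaRG cells, plated and cultured 48 h, then switched to serum-free induction medium and treated 48 h (duplicates, up to 100 uM, half-log steps, 0.5% DMSO). Expression change of CYP4A22 was fitted bidirectionally against vehicle.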

[7] = read-out: Cytochrome P450 7A1 (Homo sapiens) (UniProt P22680); assay: LTEA_HepaRG_CYP7A1: Life Technologies and Expression Analysis (LTEA) Assay for Cytochrome P450 7A1 (CYP7A1) using HepaRG (AID 2283496)
In short: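 HepaRG, 48 h exposure, 8-pt half-log series from 100 uM, 0.5% DMSO vehicle, duplicates. Readout: TaqMan qRT-PCR mRNA vs three housekeeping genes; bidirectional curve fit against DMSO baseline.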

[8] = read-out: Glutathione S-Transferase (GSTA2), GSTA2 (gene 2939); assay: LTEA_HepaRG_GSTA2: Life Technologies and Expression Analysis (LTEA) Assay for Glutathione S-Transferase (GSTA2) using HepaRG (AID 2283497)
In short: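 GSTA2 transcript levels came from Fluidigm TaqMan qRT-PCR normalized to three housekeeping genes, fitted in both directions against DMSO. HepaRG cultures received chemicals for 48 h in serum-free induction medium (0.5% DMSO), 8 half-log concentrations up to 100 uM, duplicate.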

[9] = read-out: Glutamate-cysteine ligase catalytic (GCLC), GCLC (gene 2729); assay: LTEA_HepaRG_GCLC: Life Technologies and Expression Analysis (LTEA) Assay for Glutamate-cysteine ligase catalytic (GCLC) using HepaRG (AID 2283498)
In short: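 Expression by TaqMan qRT-PCR, normalized to three housekeeping genes (ACTB, GAPDH, POLR2A), with up- or down-regulation fitted against DMSO. HepaRG cells dosed in duplicate for 48 h with 8 half-log concentrations up to 100 uM, vehicle 0.5% DMSO.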

[10] = read-out: growth arrest and DNA damage 45 (GADD45G), GADD45G (gene 10912); assay: LTEA_HepaRG_GADD45G: Life Technologies and Expression Analysis (LTEA) Assay for growth arrest and DNA damage 45 (GADD45G) using HepaRG (AID 2283499)
In short: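 Human hepatic HepaRG line treated 48 h with chemicals (eight concentrations, half-log steps from 100 uM); transcript induction or repression of GADD45G scored by qRT-PCR versus DMSO vehicle.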

[11] = read-out: Glutamate-cysteine ligase regulatory (GCLM), GCLM (gene 2730); assay: LTEA_HepaRG_GCLM: Life Technologies and Expression Analysis (LTEA) Assay for Glutamate-cysteine ligase regulatory (GCLM) using HepaRG (AID 2283500)
In short: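 Endpoint is GCLM transcript level by qRT-PCR, normalized to three housekeeping genes, after 48 h chemical exposure of human HepaRG cells (0.5% DMSO vehicle, top 100 uM, half-log dilutions). Fitting was bidirectional relative to DMSO.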

[12] = read-out: Glutathione S-transferase M3 (GSTM3), GSTM3 (gene 2947); assay: LTEA_HepaRG_GSTM3: Life Technologies and Expression Analysis (LTEA) Assay for Glutathione S-transferase M3 (GSTM3) using HepaRG (AID 2283501)
In short: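 Changes in GSTM3 expression, an oxidative-stress marker, were scored by bidirectional curve fitting against 0.5% DMSO vehicle. Human HepaRG cultures received chemicals for 48 h in duplicate, highest concentration 100 uM with half-log dilutions.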

[13] = read-out: Heat shock 70 kDa protein 1 (HSPA1A), gene 3303; assay: LTEA_HepaRG_HSPA1A: Life Technologies and Expression Analysis (LTEA) Assay for Heat shock 70 kDa protein 1 (HSPA1A) using HepaRG (AID 2283502)
In short: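 Cells were plated and cultured for 48 h, then switched to serum-free induction medium. Chemicals were added at eight half-log concentrations up to 100 uM for 48 h. RNA was then isolated and HSPA1A measured by qRT-PCR with bidirectional curve fitting against DMSO.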

[14] = read-out: Hypoxia-inducible factor 1-alpha (Homo sapiens) (UniProt Q16665); assay: LTEA_HepaRG_HIF1A: Life Technologies and Expression Analysis (LTEA) Assay for Hypoxia-inducible factor 1 (HIF1A) Trancription factor using HepaRG (AID 2283503)
In short: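 HIF1A transcript level read by qRT-PCR (ACTB, GAPDH, POLR2A normalization) after 48 h chemical exposure of HepaRG cultures. Eight half-log concentrations, top 100 uM, 0.5% DMSO vehicle, duplicates; bidirectional curve fit against DMSO baseline.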

[15] = read-out: 3-Hydroxy-3-Methylglutaryl-CoA Synthase 2 (HMGCS2), HMGCS2 (gene 3158); assay: LTEA_HepaRG_HMGCS2: Life Technologies and Expression Analysis (LTEA) Assay for 3-Hydroxy-3-Methylglutaryl-CoA Synthase 2 (HMGCS2) using HepaRG (AID 2283504)
In short: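 Expression of HMGCS2 in human HepaRG liver cells is measured by qRT-PCR 48 h after dosing (highest 100 uM, half-log series, 0.5% DMSO). Values come from bidirectional concentration-response fitting with DMSO as baseline.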

HGF (gene 3082) = assay: LTEA_HepaRG_HGF: Life Technologies and Expression Analysis (LTEA) Assay for Hepatocyte Growth Facto (HGF) using HepaRG (AID 2283505)
In short: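 Gain or loss of HGF mRNA in human HepaRG liver cells after 48 h chemical exposure; eight concentrations up to 100 uM with 0.5% DMSO vehicle, quantified by TaqMan qRT-PCR.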

[16] = read-out: Insulin Like Growth Factor 1 (IGF1), IGF1 (gene 3479); assay: LTEA_HepaRG_IGF1: Life Technologies and Expression Analysis (LTEA) Assay for Insulin Like Growth Factor 1 (IGF1) using HepaRG (AID 2283506)
In short: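 Cells are thawed, plated and cultured 48 h, then exposed in duplicate to chemical (highest 100 uM, half-log steps, 0.5% DMSO) for another 48 h. Total RNA is analysed by Fluidigm qRT-PCR for IGF1 expression relative to vehicle.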

[17] = read-out: Cytochrome P450 3A7 (Homo sapiens) (UniProt P24462); assay: LTEA_HepaRG_CYP3A7: Life Technologies and Expression Analysis (LTEA) Assay for CYP3A7 using HepaRG (AID 2283492)
In short: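 Cells were thawed, plated, cultured 48 h, then treated for a further 48 h with chemicals (eight-point half-log series from 100 uM, 0.5% DMSO). RNA was isolated and CYP3A7 expression quantified by qRT-PCR normalised to ACTB, GAPDH and POLR2A.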

Measured: AC50

Hypoxia-inducible factor 1-alpha (Homo sapiens), sequence (Q16665 whole entry, looked up): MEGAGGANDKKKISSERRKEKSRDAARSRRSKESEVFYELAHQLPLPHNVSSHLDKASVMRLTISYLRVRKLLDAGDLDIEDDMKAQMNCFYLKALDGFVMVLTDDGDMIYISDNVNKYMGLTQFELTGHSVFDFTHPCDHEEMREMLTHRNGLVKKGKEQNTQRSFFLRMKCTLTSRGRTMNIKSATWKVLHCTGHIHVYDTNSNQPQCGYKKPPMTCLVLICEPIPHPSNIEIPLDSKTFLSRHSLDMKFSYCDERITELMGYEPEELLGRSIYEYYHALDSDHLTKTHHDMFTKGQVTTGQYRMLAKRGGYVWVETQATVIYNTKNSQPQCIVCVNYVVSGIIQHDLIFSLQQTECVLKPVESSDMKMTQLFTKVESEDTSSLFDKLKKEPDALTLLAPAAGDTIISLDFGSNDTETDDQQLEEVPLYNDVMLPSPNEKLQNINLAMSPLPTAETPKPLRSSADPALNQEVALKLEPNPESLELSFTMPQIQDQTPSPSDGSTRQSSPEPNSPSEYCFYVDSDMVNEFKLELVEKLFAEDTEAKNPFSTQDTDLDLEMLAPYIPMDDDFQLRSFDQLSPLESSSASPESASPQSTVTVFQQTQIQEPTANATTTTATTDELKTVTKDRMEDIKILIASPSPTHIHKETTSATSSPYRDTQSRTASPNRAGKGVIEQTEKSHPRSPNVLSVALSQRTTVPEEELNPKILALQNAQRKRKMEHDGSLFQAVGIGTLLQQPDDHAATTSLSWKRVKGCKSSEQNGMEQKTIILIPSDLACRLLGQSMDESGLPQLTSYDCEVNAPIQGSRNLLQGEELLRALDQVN
Cytochrome P450 3A4 (Homo sapiens), sequence (P08684 whole entry, looked up): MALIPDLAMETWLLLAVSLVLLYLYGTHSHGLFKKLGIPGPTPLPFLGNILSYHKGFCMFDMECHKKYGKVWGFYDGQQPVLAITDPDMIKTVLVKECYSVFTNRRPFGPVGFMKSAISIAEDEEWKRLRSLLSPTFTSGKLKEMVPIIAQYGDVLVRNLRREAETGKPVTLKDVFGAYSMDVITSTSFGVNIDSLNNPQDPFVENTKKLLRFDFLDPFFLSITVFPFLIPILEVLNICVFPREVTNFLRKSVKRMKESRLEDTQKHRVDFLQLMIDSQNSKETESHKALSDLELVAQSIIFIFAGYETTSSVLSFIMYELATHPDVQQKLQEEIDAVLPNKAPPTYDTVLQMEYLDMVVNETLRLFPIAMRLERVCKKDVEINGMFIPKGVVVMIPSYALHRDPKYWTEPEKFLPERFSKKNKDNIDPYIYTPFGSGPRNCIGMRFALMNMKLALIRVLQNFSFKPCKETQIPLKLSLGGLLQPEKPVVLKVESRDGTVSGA
Cytochrome P450 3A7 (Homo sapiens), sequence (P24462 whole entry, looked up): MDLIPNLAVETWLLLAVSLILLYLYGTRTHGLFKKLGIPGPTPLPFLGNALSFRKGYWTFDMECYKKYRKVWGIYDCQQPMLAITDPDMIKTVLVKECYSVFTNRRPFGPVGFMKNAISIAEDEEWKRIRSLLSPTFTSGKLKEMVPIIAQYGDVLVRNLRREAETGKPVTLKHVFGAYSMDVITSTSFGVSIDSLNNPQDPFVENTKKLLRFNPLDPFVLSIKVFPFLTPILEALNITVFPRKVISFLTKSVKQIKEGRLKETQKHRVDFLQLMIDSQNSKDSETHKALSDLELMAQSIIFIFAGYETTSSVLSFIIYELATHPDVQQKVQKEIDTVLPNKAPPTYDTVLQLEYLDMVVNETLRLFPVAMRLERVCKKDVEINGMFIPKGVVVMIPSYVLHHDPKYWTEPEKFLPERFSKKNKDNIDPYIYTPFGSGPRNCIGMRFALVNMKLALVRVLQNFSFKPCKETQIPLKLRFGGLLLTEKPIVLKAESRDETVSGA

CC(COc1ccc(Oc2ccccc2)cc1)Oc1ccccn1 (configuration not stated)
active: [1] 11.8 µM | [3] 31.5 µM | [7] 19.9 µM | [15] 12.6 µM | [16] 32.8 µM
not listed: [17]
inactive: all other assays above

CC(C)[C@H](C(=O)O[C@H](C#N)c1cccc(Oc2ccccc2)c1)c1ccc(Cl)cc1
active: [1] 10.5 µM | [16] 50 µM
inactive: all other assays above

CN(C)NC(=O)CCC(=O)O
inactive: all assays above

CC(C)N(C(=O)SCC(Cl)=C(Cl)Cl)C(C)C
not listed: [17]
inactive: all other assays above

COP(=O)(OC)SCn1c(=O)oc2cc(Cl)cnc21
active: [1] 37.3 µM | CYP3A5 (gene 1577) 37.8 µM | [6] 46.7 µM | [8] 65 µM | HGF (gene 3082) 65.9 µM
not listed: [17]
inactive: all other assays above
